Test results as given in PubChem BioAssay AID1863 (Southern Research Specialized Biocontainment Screening …, 2009).
The whole screen tested about 300,000 compounds, of which about 480 (0.16%) were called active.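 How the source made its calls: active means inhibition over 29.93%, a cutoff 3 SD above the screen mean, later confirmed by dose response; inconclusive means inhibition over 29.93% but no dose response follow-up; inactive means inhibition at most 29.93% or unconfirmed.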 Not all results are given here. Measured potencies and affinities stand elsewhere.

test: PhoP-dependent GFP reporter repression – Salmonella Typhimurium, primary screen (AID 1863);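 further: 0% = low Mg2+ inducing control and 100% = high Mg2+ repressing control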; details: S. Typhimurium PhoP-regulated promoter GFP reporter, 4 h; at 50 µM; hits give high values

inhibition, inactive:
Cc1ccc(C(=O)N/C(=C\c2ccco2)C(=O)NCc2cccnc2)cc1 2%
CC1(C)C(=O)Nc2ccccc2N1C(=O)Cn1ncc(Cl)c(Cl)c1=O 1.69%
O=C(Nc1cc(N2CCCCC2)ncn1)c1ccccc1 1.2%
COc1ccc(CCNC(=O)c2cc(COc3c(F)cccc3F)on2)c(OC)c1 6.23%
O=C(NC1CCCc2ccccc21)c1ccc([N+](=O)[O-])cc1 (stereo not drawn) -2.23%
O=[N+]([O-])c1ccccc1CNC1CCCc2ccccc21 (stereo not drawn) -9.02%
CNC(=O)c1cn(-c2ccc(Cl)cc2)c(=O)c2ccccc12 -7.59%
Cc1c(O)ccc2c(O)c(NC(=O)c3ccc4c(c3)CCC(C)(C)O4)c(=O)oc12 -3.81%
CO[C@@H]1[C@@H](OC(N)=O)[C@@H](O)C(Oc2ccc3c(O)c(NC(=O)c4ccc(O)c(CC=C(C)C)c4)c(=O)oc3c2C)OC1(C)C (stereo partly drawn) 12.3%
CCC1=C(c2ccc(C)cc2)S(=O)(=O)N=C1N1CCC(C(=O)NCCCN2CCCCC2)CC1 -2.43%
COc1ccc(-n2nc3cc(N)c(Br)cc3n2)cc1 -2.59%
Nc1cccc2nsnc12 -14.7%
CCOC(=O)CCCNC(=O)CSc1nnc(-c2ccccc2)c(-c2ccccc2)n1 -8.06%
COC(=O)c1c(C)[nH]c(O)c1C=Nc1ccc(Oc2ccccc2)cc1 -5.37%
CO[C@H]1C=CO[C@@]2(C)Oc3c(C)c(O)c4c(O)c(c5c(nc6cc(C)ccn65)c4c3C2=O)NC(=O)C(C)=CC=C[C@H](C)[C@H](O)[C@@H](C)[C@@H](O)[C@@H](C)[C@H](OC(C)=O)[C@@H]1C -3.25%
CC(/C=C/c1ccccc1F)=N\NC(=O)c1cccc(F)c1 3.59%
O=S(=O)(NCC1CCCO1)c1ccc(NS(=O)(=O)c2ccc(F)cc2)cc1 (stereo not drawn) 0.92%
N#C/C(=C(/O)CSc1ncn[nH]1)c1nc2ccccc2[nH]1 6.19%
Cc1ccccc1/C=N/Nc1ccc(Cl)nn1 1.24%
Fc1ccccc1/C=N/Nc1ccc(Cl)nn1 -8.24%
C=CCN=C1CC(C)(C)C(C(=O)OC)C(O)=C1C(=O)CCC (stereo not drawn) -0.51%
COc1ccc(Cc2nnc(Nc3ccc(C)cc3)o2)cc1OC 1.4%
O=S(=O)(c1ccc2c(c1)OCCO2)N1CCN(Cc2ccc3c(c2)OCO3)CC1 -0.33%
CN1/C(=C\C=N\O)C(C)(C)c2ccccc21 -8.82%
Brc1ccc(CNCc2cccs2)cc1 10.4%
COc1ccccc1CNCc1ccc(C)cc1 8.2%
COc1ccccc1CNC(=S)NCc1ccc(F)cc1 -5.45%
Fc1ccc(CNCc2ccccc2Cl)cc1 5.07%
COc1cc(CNCCc2ccc(F)cc2)ccc1OCc1ccc(Cl)nc1 23.3%
c1csc(CNCc2ccncc2)c1 -5.07%
COc1ccc(NC(=O)COC(=O)CCCc2c[nH]c3ccccc23)cc1 -12.1%
Cc1cc(C)n(C(=O)Cn2nc(C)c(Cl)c2C)n1 3.42%
O=C(c1ccccc1F)N1CCN(S(=O)(=O)c2ccc3c(c2)OCCO3)CC1 6.03%
Cc1c(NC(=O)CSc2nnnn2-c2ccc(F)cc2)c(=O)n(-c2ccccc2)n1C -6.82%
O=C1NC(C(F)(F)F)(C(F)(F)F)N=C2SC=CN12 -6.31%
O=c1[nH]nc(-c2ccc(F)cc2)cc1Cc1ccc(F)cc1 -10.7%
O=C(Nc1cccc(Cl)c1)Nc1ccnc(-c2cccnc2)n1 5.1%
Oc1c(CN2CCN(c3ccccc3)CC2)cc(Br)c2cccnc12 4.78%
CCOC(=O)N1CCN(Cc2cc(Cl)c3cccnc3c2O)CC1 -0.11%
O=C(Oc1c(CN2CCOCC2)cc(Cl)c2cccnc12)c1ccc(F)cc1 29.7%
Oc1c(CN2CCN(c3ccccn3)CC2)cc(Cl)c2cccnc12 20.1%
CCCNC(=O)Nc1ccc(F)c(Cl)c1 -2.59%
COc1ccc(CNc2nc(NCc3ccc(OC)cc3)n(S(C)(=O)=O)n2)cc1 -5.9%
Cc1c(NC(=O)/C(C#N)=C/c2ccccc2)c(=O)n(-c2ccccc2)n1C 0.82%
CCc1ccc2nc(N)sc2c1 1.27%
O=C(N/N=C/c1ccc([N+](=O)[O-])s1)c1ccccc1 -2.83%
O=C(N/N=C/c1ccc(Cl)s1)C(O)c1ccccc1 (stereo not drawn) -4.15%
Cc1cc(C(=O)N/N=C/c2ccc(C)s2)n[nH]1 11.3%
Cc1[nH]cnc1C(=O)N/N=C/c1ccc([N+](=O)[O-])s1 4.75%
O=C(CSc1nnc(-c2ccccn2)o1)Nc1ccccc1 -5.62%
CCc1ccccc1NC(=O)c1cc(-c2cccs2)on1 -12.5%
COC(=O)c1cc(N=C(N)N=C(N)N)cc(C(=O)OC)c1 -9.38%
O=c1c2ccccc2nc2c3ccccc3c(Cl)nn12 4.87%
Cc1ccc(OCCC(=O)OCC(=O)Nc2cc(C)cc(C)c2)cc1 -5.06%
Cc1cc(NC(=O)COC(=O)C2=COCCO2)c([N+](=O)[O-])cc1C -7.57%
COCc1ccc(O)c2ncccc12 -1.56%
COc1ccccc1N1CCN(Cc2ccc(O)c3ncccc23)CC1 18.9%
Cc1ccccc1NCc1ccc(O)c2ncccc12 -2.12%
Oc1cc2c(cc1CN1CCc3ccccc3C1)OCO2 -4.04%
Oc1ccc(CN2CCN(c3ccccc3)CC2)c2cccnc12 -1.49%
Oc1ccc(CNc2ccccc2)c2cccnc12 5.74%
COCc1cc(CN2CCN(C)CC2)c(O)c2ncccc12 6.95%
Oc1ccc(CN2CCC(Cc3ccccc3)CC2)c2cccnc12 10.7%
